Screening data as filed in PubChem.
Most compounds without a hit are left out; they make up all but 11% or so of the library.
PNC inhibitor = High Content Assay for Compounds that inhibit the Assembly of the Perinucleolar Compartment; PC3M PTB-GFP, PNC prevalence imaging, 16 h; active compounds read low; activity change (PNC), negative = inhibition, % at 10 µM; actives 3.1% (n = 140,000); AID 2417, 2010;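 active = readout at or below -70, meaning at least 70% loss of cells showing the perinucleolar compartment, a nuclear body marking cancer cells; inconclusive = readout between -30 and a set limit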;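 note: plate controls were DMSO wells for no effect and camptothecin positive control wells for full effect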
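Compounds are pinned in duplicate onto adhered PC3M cells stably expressing GFP-tagged PTB and incubated 16 h at 37 C. Cells are then fixed, nuclei stained with Hoechst, and PNC-positive cells counted.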
HPGD block = qHTS Assay for Inhibitors of HPGD (15-Hydroxyprostaglandin Dehydrogenase) | 15-hydroxyprostaglandin dehydrogenase [NAD(+)] (Homo sapiens), P15428 | purified HPGD, NADH fluorescence kinetic, PGE2 substrate | Potency, µM, for inactives: at the top dose activity change, negative = inhibition, usual class: inhibitors | actives 4.3% (n = 150,000) | AID 894, 2007; note: potency is the fitted concentration of half-maximal effect
Target sequence (P15428 whole entry, looked up): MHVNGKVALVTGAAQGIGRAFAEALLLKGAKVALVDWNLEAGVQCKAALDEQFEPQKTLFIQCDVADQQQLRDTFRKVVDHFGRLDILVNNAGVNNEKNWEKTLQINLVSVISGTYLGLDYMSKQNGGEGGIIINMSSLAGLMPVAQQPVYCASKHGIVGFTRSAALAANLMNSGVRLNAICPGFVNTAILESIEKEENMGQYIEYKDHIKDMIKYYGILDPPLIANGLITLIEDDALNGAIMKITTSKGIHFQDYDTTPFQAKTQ
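20 nM HPGD preincubated 15 min at room temperature with compound in 50 mM Tris-HCl pH 8, 0.01% Tween 20. Started with 1 mM NAD+ and 30 uM prostaglandin E2; NADH fluorescence (360/450 nm) read 5 times over 30-s intervals, last minus first.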
ALDH1A1 block = qHTS Assay for Inhibitors of Aldehyde Dehydrogenase 1 (ALDH1A1); Aldehyde dehydrogenase 1A1 (Homo sapiens), P00352; Purified ALDH1A1, NADH fluorescence, propionaldehyde substrate; actives 7.3% (n = 220,000); Potency, µM (doses to about 75.3 µM), inactives show at the top dose activity, negative = inhibition, actives largely listed as inhibitors;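 note: potency is the fitted concentration of half-maximal effect; plate controls were no enzyme wells and a reference inhibitor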
* marks the source's active call; other numbers are inactive results; ? = inconclusive; nt = not tested or not shown; [ ] = remark or other dose. Unless noted, calls come from the whole dose curve; as a rule, active = well fitted inhibition curve with a large enough effect (not every such curve was filed as active); inconclusive = small, poorly fitted or top-dose-only effect, or another doubt; inactive = no such curve, though single readings can be large or run the other way. Unless noted, % is set by controls: 0 for no effect and ±100 for the full control effect.

SMILES | PNC inhibitor | HPGD block | ALDH1A1 block
CCSc1nnc(-c2ccncc2)o1 | -18.5 | -2.7% | -12.3%
Cc1nc2nc(-c3ccccc3)cc(=O)n2[nH]1 | ? | -6.4% | 5.3%
CCN(CC)S(=O)(=O)c1ccc2oc(C(=O)NCC3COc4ccccc4O3)c(C)c2c1 (configuration not stated) | 10.7 | -23.8% | 14.1µM*
CCOc1cccc(CNCCSc2nnnn2C)c1 | nt | nt | -0.3%
CC(=O)Nc1ccc(S(=O)(=O)N(Cc2ccccc2)c2ccccc2F)cc1 | nt | nt | 0.1%
COc1ccc(-n2cc(CN(C)C(C)c3ccncn3)c(-c3cccc(F)c3)n2)cc1 (configuration not stated) | nt | nt | 25.1µM*
Cc1cc(C)cc(OCc2nnc(SCC(=O)c3ccccc3)o2)c1 | 26.8 | 28.2µM* | -11.0%
CSC1=N/C(=C\c2ccc(Cl)cc2)C(=O)N1N(C)C | nt | nt | 5.1%
CCOC(=O)c1nc(-c2ccc(OC)c(OC)c2)cnc1C#N | 40.9 | ? | 1.4%
CSc1nc2sc(-c3ccccc3)cc2c(=O)n1N | 32.5 | -16.5% | ?
CCN(CC)c1ccc2cc(-c3nnc(-c4ccncc4)o3)c(=O)oc2c1 | -119.2* | ? | ?
COc1cc(/C=N/NC(N)=S)cc(Br)c1OCc1ccccc1F | ? | -15.2% | ?
CC1(C)CC(=O)c2cc3c(nc2C1)CC(C)(C)CC3=O | ? | nt | 7.08µM*
Cc1ccccc1Nc1nnc(SCc2cc([N+](=O)[O-])cc3c2OCOC3)s1 | 33.5 | 14.1µM* | ?
OCCNC(=S)Nc1cccc(Cl)c1Cl | nt | nt | 3.8%
O=C(CSc1nccn1-c1ccccc1)c1ccc(Br)cc1 | 17.2 | -14.3% | ?
Cc1cccnc1Nc1ncnc(N)c1[N+](=O)[O-] | nt | nt | 14.3%
Oc1ccc(C=NCC2COc3ccccc3O2)cc1 (configuration not stated) | -1.1 | -9.1% | 17.8µM*
N#C/C(=C\c1ccc(O)c(O)c1)C(=O)NCCc1ccccc1 | nt | 25.1µM* | ?
Cc1cc([N+](=O)[O-])cnc1NC(C)c1ccccc1 (configuration not stated) | 61.3 | -16.2% | 22.4µM*
CC1CCN(C(=S)c2ccc(O)cc2)CC1 | -1.1 | 31.6µM* | ?
Cc1ccc(Cn2c(Cc3ccccc3)nc3ccccc32)cc1 | ? | -5.8% | 4.2%
Cc1ccc([N+](=O)[O-])cc1NC(=O)Nc1onc(C)c1C | nt | nt | 3.2%
CO[C@@H](CCO)C[C@H]1O[C@H](C(=O)OC(C)C)CC[C@@H]1C | nt | -10.9% | 16.4%
NCCNc1ncnc2ccc(Cl)cc12 | nt | -12.2% | -6.5%[13.5 µM]
SMILES | PNC inhibitor | HPGD block | ALDH1A1 block
Cc1c(Cl)cccc1NC(=S)NCCc1ccc(C(F)(F)F)cc1 | nt | nt | -0.7%
Nc1c(OCC(=O)O)ccc2cc(S(=O)(=O)O)ccc12 | nt | -14.8% | -0.7%[13.5 µM]
CCOc1cccc2cc(C(=O)NCCC3=CCCCC3)c(=O)oc12 | nt | nt | 25.1µM*
CC12CN(Cc3ccccc3)CC(C)(CN(Cc3ccccc3)C1)C2=O | nt | nt | 4.0%
CC(C)(C)c1cc(CN(CCO)CCO)cc(C(C)(C)C)c1O | ? | 25.1µM* | 2.51µM*
COc1ncnc2c1NC1=C(S2)C(=NCCC(=O)O)CC(C)(C)C1 | -14.2 | nt | 5.01µM*
COc1ccccc1CN1CCN(C(=O)c2ccncc2)CC1 | 35.2 | -7.8% | ?
CC(C)C(=O)NNC(=O)CSc1nnnn1C(C)C | nt | nt | 6.2%
CNC(=O)CSc1nc2c(c(=O)n(C)c(=O)n2C)n1Cc1ccc(C)cc1 | -1.9 | -15.9% | -4.1%
CCOc1cc(CNn2cn[nH]c2=S)cc(Cl)c1OCc1ccccc1F | -27.6 | ? | 3.9%
CCCc1cc(=O)[nH]c(-n2[nH]c3c(c2=O)CCCC3)n1 | 74.7 | 22.4µM* | 23.8µM*
O=C1N=c2ccccc2=C1c1sc(=S)n(Cc2ccccc2Cl)c1O | nt | nt | 3.9%
CC1(C)CC(NC(=O)CC2CCCCC2)CC(C)(C)N1 | -4.2 | -6.0% | 8.3%
Cc1cccc(N2C(=O)CN(Cc3sccc3C)C2=S)c1 | -16.4 | 14.1µM* | -0.8%
C[C@@H](O)C#C[Si](C)(C)c1ccccc1 | nt | 2.6% | -4.3%
Cc1nn(C)c(N)c1[N+](=O)[O-] | nt | nt | -2.3%
CSC1=C(C#N)C(c2sccc2C)CC(=O)N1 (configuration not stated) | nt | nt | 10µM*
Cc1cccc(Cl)c1NC(=O)N1CCCN(c2ncccc2[N+](=O)[O-])CC1 | nt | nt | -3.2%
CCc1cc(=O)oc2cc(C)c(CN3CCCC(C)C3)c(O)c12 (configuration not stated) | 30.3 | -8.1% | ?
COC(=O)C1=C(C)NC(C)=C(C(=O)OC)C1c1ccc(-c2cc(Cl)ccc2Cl)o1 | -4.7 | -25.4% | ?
O=C1c2ccccc2C(O)N1c1cccnc1 (configuration not stated) | -20.6 | -23.0% | 7.6%
CC1SC(C)C(=O)N(CC(=O)NCc2ccc(F)cc2)C1=O (configuration not stated) | ? | -3.1% | 3.7%
O=C(Cc1ccccc1)NC(=S)Nc1ccc2oc(-c3ccccc3)nc2c1 | ? | ? | 22.4µM*
COC(=O)c1c(NC(C)=O)sc(C)c1C | nt | nt | 8.9%
Cc1cc(S(=O)(=O)NC2CCCCC2)ccc1OCC(=O)NCC1CCCO1 (configuration not stated) | nt | nt | -0.8%
SMILES | PNC inhibitor | HPGD block | ALDH1A1 block
COc1ccc(N2CCN(C(=O)c3ccc(N(C)S(=O)(=O)c4ccc(OC)cc4)cc3)CC2)cc1 | nt | nt | -10.5%
COc1ccc(-c2c(C)nc(N)nc2-c2ccc(OCc3ccc(C)cc3)cc2O)cc1OC | -25.7 | ? | 11.5%
CC(Oc1ccc(F)cc1)C(O)CCN(C)C (configuration not stated) | nt | nt | -2.6%
CCOC(=O)CN1C(=O)C(O)(CC(=O)c2cccc(OC)c2)c2ccccc21 (configuration not stated) | -20.6 | 0.1% | 0.282µM*
O=C(Nc1cccc2ccccc12)N1CCN(c2ccc(F)cc2)CC1 | -8.5 | -9.0% | -2.5%
COc1ccc([N+](=O)[O-])cc1NC(=O)C(C)Sc1nc(C)c(C)c(C)n1 (configuration not stated) | -18.9 | -19.4% | 0.3%
